Screening data as filed in PubChem.
U2OS ROS induce – raises reactive oxygen species in U2OS cancer cells. actives 2% (n = 46,000). ROS induction (% of piperlongumine), % at 10 µM. AID 624156. U2OS ROS induction, H2DCF-DA fluorescence; in the data active = ROS induction above about 79%, passing the limit was not always enough; inconclusive = no clear call, values can overlap the other calls
YB-1 expr inh – YB-1 expression inhibition; U2OS, qRT-PCR YB-1 vs CDIP delta delta Cp, 16 h; active compounds read high; zero = DMSO, each unit about twofold; delta delta Cp (YB-1 minus CDIP) (concentration not given with the values); actives 0.37% (n = 30,000); AID 434959;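 active = delta delta Cp rounded down to an integer at or above 3, about 3 SD of DMSO wells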;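 also: higher means less YB-1 transcript or more CDIP transcript relative to DMSO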
Each line names hits and unclear results; the compound was inactive in the other large screens. Hits are enriched below; roughly 2.3% of the tested compounds scored in any of these assays.

CC(C)c1nc2ccccc2n1Cc1ccccc1Cl	none (no result: YB-1 expr inh)
COc1ccc([C@H]2C=C(C(=O)NCc3ccccc3)O[C@@H](OCc3ccc(CO)cc3)C2)cc1	YB-1 expr inh 3.3
COc1cccc(Nc2nc(C3(C)CC4(CC(C)OC4=O)C(=O)O3)cs2)c1 (stereo not drawn)	U2OS ROS induce 92 (no result: YB-1 expr inh)
O=C1O[C@H](c2ccccc2)[C@H](c2ccccc2)N2[C@H]1[C@@H](C(=O)N1CCCCCCC1)[C@]1(C(=O)Nc3ccc(C#CC4(O)CCCCCC4)cc31)[C@H]2c1ccccc1OCCO	none
Cc1noc(C)c1NC(=O)Nc1ccc2c(c1)CC(=O)N([C@H](C)CO)C[C@H](C)[C@H](CN(C)Cc1ccc3c(c1)OCO3)O2	none
C=CCNC(=O)[C@H]1[C@@H]2C(=O)O[C@@H](c3ccccc3)[C@@H](c3ccccc3)N2[C@@H](c2ccccc2OCCO)[C@]12C(=O)Nc1ccc(C#CC3(O)CCCCCC3)cc12	U2OS ROS induce 102
CCOC(=O)CSc1nc(Nc2ccccc2)c2cnc(N3CCOCC3)nc2n1	U2OS ROS induce 150
CCCc1nc(NCc2ccccc2)c(C#N)c2c1CCCC2	none (no result: YB-1 expr inh)
Cc1noc(C)c1NC(=O)Nc1ccc2c(c1)CC(=O)N([C@@H](C)CO)C[C@H](C)[C@H](CN(C)S(=O)(=O)c1cccs1)O2	none
N#Cc1c(-c2ccco2)cc(-c2ccccc2)nc1SCCN1C(=O)c2ccccc2C1=O	none (no result: YB-1 expr inh)
COc1ccccc1NC(=O)N1C(C(=O)NCc2ccc(F)cc2)CSC1c1ccccc1C (stereo not drawn)	none (no result: YB-1 expr inh)
CCOC(=O)c1cnc2ccc(OCC)cc2c1NCCCN1CCOCC1	none (no result: YB-1 expr inh)
O=C(c1cccs1)N1CCN(c2cc(C(F)(F)F)nc3ccccc23)CC1	none (no result: YB-1 expr inh)
NC(=O)C(Cc1ccccc1)NS(=O)(=O)c1ccc2oc3ccccc3c2c1 (stereo not drawn)	U2OS ROS induce 165 (no result: YB-1 expr inh)
Cc1ccc(S(=O)(=O)N(C)C[C@@H]2Oc3ccc(NS(=O)(=O)c4ccc(Cl)cc4)cc3CC(=O)N([C@H](C)CO)C[C@H]2C)cc1	none
C[C@H](CO)N1C[C@H](C)[C@H](CN(C)C)Oc2c(NC(=O)c3ccncc3)cccc2C1=O	YB-1 expr inh 3.6
C=C1C(=O)OC2/C=C(\CO)C(OC(C)=O)C/C=C(/C)CC(OC(=O)/C(C)=C\CO)C12 (stereo not drawn)	YB-1 expr inh 4.7
CCc1nn(C(CC)C(=O)NC2CCCC2)c(=O)c2cc3oc(C)cc3n12 (stereo not drawn)	none (no result: YB-1 expr inh)
COc1ccc2[nH]c3c(=O)n(CCC(=O)NC4CCCCCC4)c(=S)[nH]c3c2c1	none (no result: YB-1 expr inh)
C=CCNC(=O)[C@H]1[C@@H]2C(=O)O[C@@H](c3ccccc3)[C@@H](c3ccccc3)N2[C@@H](c2ccccc2OCCO)[C@]12C(=O)Nc1ccc(C#CCCO)cc12	none
Cc1ccc(S(=O)(=O)Nc2ccc3c(c2)CC(=O)N([C@H](C)CO)C[C@@H](C)[C@@H](CN(C)S(=O)(=O)c2ccc(Cl)cc2)O3)cc1	U2OS ROS induce 94
CCOc1ccc(-c2cc(C(=O)NCCCN3CCCCC3)c3ccccc3n2)cc1	none (no result: YB-1 expr inh)
C=CCNC(=O)[C@@H]1[C@H]2C(=O)O[C@H](c3ccccc3)[C@H](c3ccccc3)N2[C@H](c2ccc(OCCO)cc2)[C@@]12C(=O)Nc1ccc(C#CC3(O)CCCCCC3)cc12	U2OS ROS induce 85
CC(C)(C)c1ccc(OCC(=O)NC(c2ccccc2)c2ccccc2)cc1	none (no result: YB-1 expr inh)
CCOC(=O)c1cc(COc2c(Cl)cccc2Cl)on1	none (no result: YB-1 expr inh)
O=C(Cn1nc(Cc2cccnc2)c2ccccc2c1=O)Nc1ccc(Oc2ccccc2)cc1	none (no result: YB-1 expr inh)
CCC(C)c1ccc(NC(=S)NC(=O)c2ccco2)cc1 (stereo not drawn)	none (no result: YB-1 expr inh)
Cc1nnc(NCCc2ccccc2)[nH]c1=O	none (no result: YB-1 expr inh)
COc1cccc(C2CC(C(F)(F)F)n3ncc(C(=O)NCc4cccnc4)c3N2)c1 (stereo not drawn)	U2OS ROS induce 101 (no result: YB-1 expr inh)
CC(C)(C)c1cc(-c2cccs2)c(C#N)c(SCC(=O)Oc2ccccc2)n1	none
CCn1c(-c2ccccc2)ccc1C(O)C(F)(F)F (stereo not drawn)	none (no result: YB-1 expr inh)
C[C@@H]1CN([C@H](C)CO)C(=O)c2cccc(NC(=O)c3ccc(-c4nccs4)cc3)c2O[C@@H]1CN(C)Cc1ccc(-c2ccccc2)cc1	none
CSc1ccc(-c2cc(=O)c3ccccc3o2)cc1	none (no result: YB-1 expr inh)
O=C(NCCc1ccccc1)c1ccc2c(c1)sc1nc(-c3ccccc3)cn12	none (no result: YB-1 expr inh)
COc1ccc([Si](C)(C)[C@@H]2[C@@H](CCn3cc([C@H](O)c4ccccc4)nn3)O[C@]3(C(=O)N(Cc4ccc(N5CCC5=O)cc4)c4ccccc43)[C@H]2C)cc1	none
Cc1oc2c(c1C(=O)NC1CCCC1)C(=O)c1ccccc1C2=O	U2OS ROS induce 102
O=C1O[C@@H](c2ccccc2)[C@@H](c2ccccc2)N2[C@@H](c3ccccc3OCCO)[C@]3(C(=O)Nc4ccc(C#CCCO)cc43)[C@@H](C(=O)N3CCN(c4ncccn4)CC3)[C@H]12	U2OS ROS induce 94
CC(C)(C)c1ccc(C(=O)N2CCCc3ccccc32)cc1	none (no result: YB-1 expr inh)
COc1cccc(S(=O)(=O)N(C)C[C@@H]2Oc3ncc(-c4cccc(F)c4)cc3C(=O)N([C@H](C)CO)C[C@@H]2C)c1	none
C[C@@H]1O[C@@H](OC[C@H]2O[C@@H](Oc3ccc(O)cc3)[C@H](O)[C@@H](OC(=O)c3ccc(O)cc3)[C@@H]2O)[C@H](O)[C@H](O)[C@H]1O	none
CCc1nnc(SCC(=O)N(CC)c2ccccc2)c2cc3occc3n12	none (no result: YB-1 expr inh)
C[C@@H]1CCCCO[C@@H](CN(C)C(=O)NC2CCCCC2)[C@@H](C)CN([C@H](C)CO)C(=O)c2cc(NS(C)(=O)=O)ccc2O1	none
CCc1ccccc1NC(=O)C(C)n1nc([N+](=O)[O-])c(Br)c1C (stereo not drawn)	U2OS ROS induce 111 (no result: YB-1 expr inh)
COC(=O)c1c(NC(=O)C2CC(=O)NN2Cc2ccccc2)sc2c1CCC(C)C2 (stereo not drawn)	none (no result: YB-1 expr inh)
Cc1oc2c(c1C(=O)NCCc1ccccc1)C(=O)c1ccccc1C2=O	none
C[C@@H]1CCCCO[C@H](CN(C)CC2CCCCC2)[C@@H](C)CN([C@H](C)CO)C(=O)c2cc(NC(=O)Nc3ccc(C(F)(F)F)cc3)ccc2O1	U2OS ROS induce 95
O=C1C=CC(O)(/C=C/C(=O)OC[C@H]2O[C@@H](Oc3ccc(O)cc3)[C@H](O)[C@@H](OC(=O)/C=C/C3(O)C=CC(=O)C=C3)[C@@H]2O)C=C1	U2OS ROS induce 127
COc1cccc(S(=O)(=O)N(C)C[C@@H]2Oc3ncc(C#Cc4ccc(F)cc4)cc3C(=O)N([C@H](C)CO)C[C@@H]2C)c1	U2OS ROS induce 103
C[C@H]1CN([C@@H](C)CO)C(=O)Cc2cc(NC(=O)Nc3ccc(F)cc3)ccc2O[C@H]1CN(C)S(=O)(=O)c1cn(C)cn1	YB-1 expr inh 8.1
C=C1C(=O)O[C@@H]2C=C(C)[C@@H]3CC[C@@](C)(O)[C@@H]3C[C@H]12	none
CC(=O)[C@H]1CCC2[C@@H]3CCC4=CC(=O)CC[C@]4(C)C3CC[C@@]21C (stereo partly drawn)	none
Cc1nn(-c2ccccc2)c2[nH]c(=O)c(C#N)c(-c3cccs3)c12	none (no result: YB-1 expr inh)
Cc1ccc(NC(=O)C2CCCN(S(=O)(=O)c3ccc4nc(-c5ccccc5)[nH]c4c3)C2)cc1 (stereo not drawn)	none (no result: YB-1 expr inh)
O=C(NCc1ccccn1)c1cnn2c(C(F)(F)F)cc(-c3cccs3)nc12	none (no result: YB-1 expr inh)
CCOC(CCn1c(=S)[nH]c2cc(C(=O)OC)ccc2c1=O)OCC	none (no result: YB-1 expr inh)
CCN(CC)c1ncc2c(NCc3ccccc3)nc(SCc3ccccc3)nc2n1	U2OS ROS induce 129
COc1ccc(C#Cc2cnc3c(c2)C(=O)N([C@H](C)CO)C[C@H](C)[C@H](CN(C)C(=O)Nc2cccc4ccccc24)O3)cc1OC	U2OS ROS induce 148
Cc1ccc(S(=O)(=O)N(C)C[C@@H]2Oc3ccc(NS(=O)(=O)c4ccc(Cl)cc4)cc3CC(=O)N([C@@H](C)CO)C[C@@H]2C)cc1	none
N#Cc1c(C(F)(F)F)cc(C2CC2)nc1SCCN1CCCCC1	none (no result: YB-1 expr inh)
C[C@@H]1CN([C@H](C)CO)C(=O)Cc2cc(NC(=O)C3CCCCC3)ccc2O[C@@H]1CN(C)Cc1ccc2c(c1)OCO2	U2OS ROS induce 141
C[C@@H]1CN([C@@H](C)CO)C(=O)c2cccc(NC(=O)Nc3ccc(C(F)(F)F)cc3)c2O[C@H]1CN(C)Cc1ccc(C(=O)Nc2ccccc2N)cc1	U2OS ROS induce 91
C[C@@H]1CCCCO[C@@H](CN(C)S(=O)(=O)c2ccc(F)cc2)[C@@H](C)CN([C@H](C)CO)C(=O)c2cc(NS(=O)(=O)c3ccc(F)cc3)ccc2O1	none
COCCOC(=O)N1C(=O)[C@@]2(c3cc(C#CCC(C(=O)OC)C(=O)OC)ccc31)[C@H](C(N)=O)[C@H]1C(=O)O[C@H](c3ccccc3)[C@H](c3ccccc3)N1[C@@H]2c1ccc(OCCO)cc1	U2OS ROS induce inconclusive
Cc1ccc(S(=O)(=O)Nc2ccc3c(c2)CC(=O)N([C@H](C)CO)C[C@H](C)[C@H](CN(C)S(=O)(=O)c2cccs2)O3)cc1	U2OS ROS induce 96
CC(C)c1ccc(NC(=O)CN2C(=O)c3ccccc3Sc3ccc(C(=O)N4CCCC4)cc32)cc1	none (no result: YB-1 expr inh)
O=C(C1CCCO1)N1N=C(c2c(-c3ccccc3)c3cc(Cl)ccc3[nH]c2=O)CC1c1ccco1 (stereo not drawn)	U2OS ROS induce 178 (no result: YB-1 expr inh)
COc1ccc(NC(=O)c2nn(C)c3c2COc2ccccc2-3)cc1	none (no result: YB-1 expr inh)
